Source: the antibiotic and cytotoxicity screens of Wong et al. (2023)
Hit rate of the full screen: of about 39,000 compounds, about 3,300 (8.5%) were called active. The entries come from a sample that favours actives as a whole.

What follows are compounds tested on HepG2 (assay: cytotoxicity call (relative viability < 0.9)). Conditions: 10 µM.

SMILES	cytotoxicity call
COc1ccc(-c2coc3c(OC)c(OC)cc(O)c3c2=O)cc1	inactive
Cc1noc(C)c1NC(=O)Nc1ccc2c(c1)C(=O)N([C@@H](C)CO)C[C@H](C)[C@@H](CN(C)Cc1ccc3c(c1)OCO3)OCCCC[C@H](C)O2	inactive
O=C(C[C@@H]1CC[C@@H]2[C@H](COC[C@@H](O)CN2Cc2cc(F)ccc2F)O1)N[C@@H]1CCN(Cc2ccccc2)C1	inactive
C[C@@H]1CCCCO[C@H](CN(C)C(=O)Cc2ccccc2)[C@@H](C)CN([C@H](C)CO)C(=O)c2cc(NS(=O)(=O)c3ccc(F)cc3)ccc2O1	inactive
C[C@@H]1CN([C@H](C)CO)C(=O)c2cc(NC(=O)C3CCCCC3)ccc2O[C@@H](C)CCCCO[C@H]1CN(C)C(=O)Cc1ccccc1	inactive
O=C(CCNc1n[nH]c(=O)[nH]c1=O)N1CCOCC1	active
C[C@H]1CCCCO[C@H](CN(C)CC2CC2)[C@@H](C)CN([C@@H](C)CO)C(=O)c2cc(NC(=O)CCC(F)(F)F)ccc2O1	inactive
COc1ccc(NC(=O)N(C)C[C@H]2OCCCC[C@@H](C)Oc3ccc(NS(=O)(=O)c4cccs4)cc3C(=O)N([C@H](C)CO)C[C@H]2C)cc1	inactive
CN1C[C@@H]2CN(C(=O)[C@H]3CCOC3)C[C@H]2C1=O	inactive
O=C(N[C@@H](c1ccc2c(c1)OCO2)c1ccccn1)C1CCN(CCOc2ccc(Cl)cc2Cl)CC1	inactive
COc1ccc(S(=O)(=O)Nc2ccc3c(c2)C(=O)N([C@H](C)CO)C[C@H](C)[C@@H](CN(C)Cc2ccc(C(F)(F)F)cc2)OCCCC[C@H](C)O3)cc1	inactive
COc1ccc([Si](C)(C)[C@H]2[C@H](CCO)O[C@@]3(C(=O)N(Cc4cccc(N5CCCCC5=O)c4)c4ccccc43)[C@@H]2C)cc1	inactive
COc1c2ccoc2cc2oc(C)cc(=O)c12	inactive
Cc1ccc(S(=O)(=O)Nc2ccc3c(c2)C(=O)N([C@H](C)CO)C[C@H](C)[C@H](CN(C)CC2CC2)O3)cc1	inactive
COc1ccc(NC(=O)N(C)C[C@@H]2OCCCC[C@H](C)Oc3ccc(NS(=O)(=O)c4ccc(OC)cc4)cc3C(=O)N([C@H](C)CO)C[C@H]2C)cc1	inactive
Cl.NCCc1ccc(O)c(O)c1	active
C[C@@H]1CN([C@@H](C)CO)C(=O)Cc2cc(NS(=O)(=O)c3cccs3)ccc2O[C@H]1CN(C)S(=O)(=O)c1ccc(F)cc1	inactive
COc1ccc(NC(=O)Nc2ccc3c(c2)C(=O)N([C@@H](C)CO)C[C@@H](C)[C@H](CN(C)C(=O)Cc2ccccc2)OCCCC[C@@H](C)O3)cc1	inactive
C[C@@H]1CCCCO[C@H](CN(C)Cc2ccccc2)[C@@H](C)CN([C@@H](C)CO)C(=O)c2cc(NS(=O)(=O)c3cccs3)ccc2O1	inactive
C[C@@H]1CN([C@H](C)CO)C(=O)c2cc(NC(=O)Nc3ccc(C(F)(F)F)cc3)ccc2O[C@@H]1CN(C)Cc1ccc2c(c1)OCO2	active
COc1ccc(NC(=O)N(C)C[C@H]2OCCCC[C@H](C)Oc3ccc(NS(=O)(=O)c4cccs4)cc3C(=O)N([C@@H](C)CO)C[C@@H]2C)cc1	inactive
COc1ccc(NC(=O)Nc2ccc3c(c2)C(=O)N([C@@H](C)CO)C[C@@H](C)[C@H](CN(C)S(C)(=O)=O)O3)cc1	inactive

SMILES	cytotoxicity call
O=C(Nc1ccc(Cl)cc1C(=O)c1ccc(Cl)cc1)c1cc(Br)ccc1NS(=O)(=O)c1ccc(Cl)cc1	active
C[C@H]1CN([C@@H](C)CO)S(=O)(=O)c2ccc(C#CC3CCCC3)cc2O[C@H]1CN(C)Cc1cncnc1	inactive
C[C@@H]1CN([C@H](C)CO)C(=O)CCCn2nncc2CO[C@H]1CN(C)S(=O)(=O)c1ccccc1C#N	inactive
O=C(OC1Cc2c(O)cc(O)cc2OC1c1cc(O)c(O)c(O)c1)c1cc(O)c(O)c(O)c1 (stereo not given)	inactive
COc1ccc(C2=N[C@@H](c3ccc(Cl)cc3)[C@@H](c3ccc(Cl)cc3)N2C(=O)N2CCNC(=O)C2)c(OC(C)C)c1	active
C[C@@H]1CN([C@@H](C)CO)C(=O)c2cc(NC(=O)Nc3ccc4c(c3)OCO4)ccc2O[C@@H]1CN(C)C(=O)Nc1ccc(C(F)(F)F)cc1	inactive
C[C@@H]1CN([C@H](C)CO)C(=O)Cc2cc(NS(=O)(=O)c3ccc(F)cc3)ccc2O[C@H]1CN(C)Cc1ccc(-c2ccccc2)cc1	active
O=C1CCC(=O)N1c1nccs1	active
COc1ccc(S(=O)(=O)Nc2ccc3c(c2)C(=O)N([C@H](C)CO)C[C@H](C)[C@H](CN(C)C(=O)c2ccccc2)OCCCC[C@H](C)O3)cc1	inactive
C=CCC[C@@H](Cc1ccc(F)cc1)C(=O)O[C@H](CNC(=O)[C@H](CC=C)CC(=O)N(CCO)Cc1ccccc1)c1ccccc1	inactive
C[C@@H]1CCCCO[C@@H](CN(C)S(=O)(=O)c2cccs2)[C@@H](C)CN([C@@H](C)CO)C(=O)c2cc(NC(=O)C3CCCCC3)ccc2O1	inactive
C[C@@H]1CN([C@@H](C)CO)C(=O)c2cc(NS(=O)(=O)c3ccc(Cl)cc3)ccc2O[C@@H](C)CCCCO[C@@H]1CN(C)C(=O)Cc1ccccc1	inactive
Cc1ccc(S(=O)(=O)Nc2ccc3c(c2)C(=O)N([C@@H](C)CO)C[C@@H](C)[C@H](CN(C)Cc2ccc(C(F)(F)F)cc2)OCCCC[C@@H](C)O3)cc1	active
C[C@@H]1CN([C@H](C)CO)C(=O)c2cccc(NS(=O)(=O)c3ccc(F)cc3)c2O[C@@H]1CN(C)Cc1ccc(Cl)c(Cl)c1	inactive
C[C@H]1CCCCO[C@@H](CN(C)C(=O)c2ccccc2)[C@@H](C)CN([C@@H](C)CO)C(=O)c2cc(NC(=O)NC3CCCCC3)ccc2O1	inactive
C[C@H]1CN([C@@H](C)CO)C(=O)Cc2cc(NC(=O)Nc3ccc(F)cc3)ccc2O[C@H]1CN(C)Cc1ccc(C(=O)Nc2ccccc2N)cc1	active
COc1ccc(NC(=O)Nc2cccc3c2O[C@H](CN(C)Cc2ccc(C(F)(F)F)cc2)[C@H](C)CN([C@@H](C)CO)C3=O)cc1	inactive
COCC(=O)N(C)C[C@@H]1Oc2cc(C#C[C@@H](C)O)ccc2S(=O)(=O)N([C@H](C)CO)C[C@@H]1C	inactive
N[C@@H](CN1C=CC(=O)C(=O)C1)C(=O)O	inactive
C[C@@H]1CN([C@@H](C)CO)C(=O)c2cc(N(C)C)ccc2O[C@@H](C)CCCCO[C@@H]1CN(C)S(=O)(=O)c1cn(C)cn1	inactive
C[C@H](CO)N1C[C@H](C)[C@@H](CN(C)C(=O)Nc2ccc3c(c2)OCO3)Oc2ccc(NC(=O)Nc3cccc4ccccc34)cc2CC1=O	inactive
Cc1noc(C)c1S(=O)(=O)N(C)C[C@H]1Oc2ccc(NC(=O)Nc3ccccc3)cc2CC(=O)N([C@H](C)CO)C[C@@H]1C	inactive

SMILES	cytotoxicity call
C[C@@H]1CN([C@H](C)CO)C(=O)c2cccc(NC(=O)c3cnccn3)c2O[C@@H]1CN(C)C(=O)NC1CCCCC1	inactive
C[C@@H]1CN([C@@H](C)CO)C(=O)c2cc(NC(=O)CCC(F)(F)F)ccc2O[C@H]1CN(C)C(=O)Nc1ccc(C(F)(F)F)cc1	inactive
COc1ccc(S(=O)(=O)Nc2ccc3c(c2)C(=O)N([C@H](C)CO)C[C@@H](C)[C@H](CN(C)Cc2ccccc2)OCCCC[C@@H](C)O3)cc1	inactive
C[C@@H]1CN([C@H](C)CO)C(=O)c2cc(NC(=O)Nc3cccc4ccccc34)ccc2O[C@H]1CN(C)C(=O)Nc1ccccc1	inactive
C[C@H](CO)N1C[C@H](C)[C@H](CN(C)Cc2ccc(C(F)(F)F)cc2)Oc2ccc(NS(C)(=O)=O)cc2CC1=O	inactive
C[C@H](CO)N1C[C@H](C)[C@H](CN(C)Cc2ccc(C(F)(F)F)cc2)Oc2ccc(NC(=O)CCC(F)(F)F)cc2CC1=O	inactive
COc1ccccc1-c1ccc2n(c1=O)C[C@H]1[C@H](CO)[C@@H](C(=O)NCC3CC3)N(S(C)(=O)=O)[C@@H]21	inactive
CC(C)NC(=O)Nc1ccc2c(c1)C(=O)N([C@H](C)CO)C[C@@H](C)[C@H](CN(C)Cc1ccccc1)OCCCC[C@@H](C)O2	inactive
C[C@@H]1CN([C@H](C)CO)C(=O)c2cc(NC(=O)Nc3cccc4ccccc34)ccc2O[C@H]1CN(C)Cc1ccncc1	inactive
CC(C)CC#Cc1ccc2c(c1)O[C@H](CN(C)C(=O)C1CCOCC1)[C@@H](C)CN([C@H](C)CO)S2(=O)=O	inactive
CO[C@H](CN(C)S(=O)(=O)c1ccc(F)cc1)[C@@H](C)CN([C@H](C)CO)S(=O)(=O)c1cccc(Cl)c1	inactive
O=c1ccc(-c2ccncc2)n[nH]1	inactive
CC(C)C#Cc1cnc2c(c1)C(=O)N([C@H](C)CO)C[C@H](C)[C@@H](CN(C)C(=O)c1ccc3c(c1)OCO3)O2	inactive
C[C@@H]1CCCCO[C@@H](CN(C)Cc2ccc3c(c2)OCO3)[C@H](C)CN([C@H](C)CO)C(=O)c2cc(NC(=O)Nc3ccc(F)cc3)ccc2O1	active
C[C@H](CO)N1C[C@H](C)[C@@H](CN(C)Cc2ccc(F)cc2)Oc2cc(C#CC(C)(C)O)ccc2S1(=O)=O	inactive
CN(C)CCOc1ccc(CN)cc1	inactive
C[C@@H]1CN([C@@H](C)CO)C(=O)Cc2cc(NC(=O)Nc3ccc(C(F)(F)F)cc3)ccc2O[C@@H]1CN(C)Cc1ccc(Oc2ccccc2)cc1	active
Cc1ccc(S(=O)(=O)Nc2cccc3c2O[C@H](CN(C)S(=O)(=O)c2cccs2)[C@H](C)CN([C@H](C)CO)C3=O)cc1	inactive
Cc1ccc(S(=O)(=O)N(C)C[C@@H]2OCCCC[C@@H](C)Oc3ccc(NC(=O)Nc4ccccc4)cc3C(=O)N([C@@H](C)CO)C[C@@H]2C)cc1	inactive
COc1ccccc1CNC(=O)C[C@H]1C[C@H]2c3cc(NC(=O)Nc4ccc(C(F)(F)F)cc4)ccc3O[C@H]2[C@H](CO)O1	inactive
C[C@@H]1CCCCO[C@@H](CN(C)Cc2ccc(Cl)c(Cl)c2)[C@H](C)CN([C@H](C)CO)C(=O)c2cc(NC(=O)Nc3ccc(C(F)(F)F)cc3)ccc2O1	inactive
CCc1nc(N)nc(N)c1-c1ccc(Cl)cc1	active
